From PubChem BioAssay
Calls of active or inactive are those of the source.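 Rule for the calls, unless noted: active = compound raises insulin release from rat beta cells at 5 mM glucose, no numeric limit stated; inactive = the rest.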

How the values were obtained:
[1] = stimulators of insulin release from INS-1E, primary screen, cell-based, 5 mM glucose, NPC library (AID 1117329); settings: rat INS-1E insulin secretion, at 10 µM, stronger effect = higher value
[2] = growth inhibition of GSK3B-pretreated HCT116 cells – cell-based, CellTiter-Glo, 0.2 to 20 µM (AID 1117336;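 active = compounds lowering colon cancer cell viability after pretreatment blocking the GSK3B kinase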); settings: HCT116 viability after GSK3B inhibitor, at 20 µM, stronger effect = higher value
[3] = inhibition of endothelial tube formation, primary screen, imaging, VEGF stimulated, CD31 staining, tube area, NPC library (AID 1117340;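 active = compound that reduces growth-factor-driven endothelial tube area in a mixed cell culture, no cutoff stated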); settings: VEGF-stimulated ADSC/ECFC co-culture, at 10 µM, stronger effect = higher value
[4] = glucagon-like peptide 1 release enhancers, primary assay, NCI-H716 cell line, NPC library (AID 1117341;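 active = compound raises GLP1 secretion from the human gut endocrine cells, with no numeric limit stated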); settings: NCI-H716 cells, at 10 µM, stronger effect = higher value
[5] = HCT116 colon cancer cell growth inhibition, primary screen, CellTiter-Glo luminescence, NPC library (AID 1117342;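 active = compounds that lower survival of HCT116 colon cancer cells in the luminescence readout, no numeric limit stated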); settings: at 20 µM (top of the series)
[6] = CellTiter-Glo luminescent readout of SW480 viability loss, NPC library primary (AID 1117343;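 active = compounds that lower viability of the colon cancer cells in the luminescence readout, with no numeric limit stated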); settings: CellTiter-Glo luminescence; at 20 µM (top of the series)
[7] = decreased DLD-1 cellular survival, CellTiter-Glo luminescent readout, NPC compound collection, primary HTS (AID 1117346;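 active = compounds that lower survival of DLD-1 colon cancer cells in the luminescence readout, no cutoff given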); settings: DLD-1 viability, CellTiter-Glo luminescence; at 20 µM (top of the series)
[8] = target: 6-phosphogluconate dehydrogenase, decarboxylating (Homo sapiens) (UniProt P52209); assay: 6PGD enzyme inhibitors, primary screen, biochemical, human, recombinant enzyme, NADPH absorbance (AID 1159550;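 active = at least 20% inhibition of 6-phosphogluconate dehydrogenase activity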); settings: recombinant 6PGD, NADPH absorbance 341 nm; at 10 µM; stronger effect = higher value
[9] = differential killing of epithelial or mesenchymal cells, primary screen, imaging, PC-3E GFP, TEM4-18 mCherry, co-culture (AID 1345086;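 active = compounds killing one labelled cell type while sparing the other, by normalised counts and ratio limits, not self-fluorescent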;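 for all read-outs here: cells exposed to compound for 72 h before imaging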;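 for red/green cell ratio (normalised): normalised mesenchymal count divided by normalised epithelial count so high means epithelial killing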); settings: imaging cell counts, at 1 µM; for red/green cell ratio (normalised): actives lie on both sides, counts scaled to control wells, 1 = unselective
[10] = measured here: epithelial PC-3E GFP cell survival
[11] = measured here: mesenchymal TEM4-18 mCherry cell survival

Sequence of 6-phosphogluconate dehydrogenase, decarboxylating (Homo sapiens) (P52209 whole entry, looked up): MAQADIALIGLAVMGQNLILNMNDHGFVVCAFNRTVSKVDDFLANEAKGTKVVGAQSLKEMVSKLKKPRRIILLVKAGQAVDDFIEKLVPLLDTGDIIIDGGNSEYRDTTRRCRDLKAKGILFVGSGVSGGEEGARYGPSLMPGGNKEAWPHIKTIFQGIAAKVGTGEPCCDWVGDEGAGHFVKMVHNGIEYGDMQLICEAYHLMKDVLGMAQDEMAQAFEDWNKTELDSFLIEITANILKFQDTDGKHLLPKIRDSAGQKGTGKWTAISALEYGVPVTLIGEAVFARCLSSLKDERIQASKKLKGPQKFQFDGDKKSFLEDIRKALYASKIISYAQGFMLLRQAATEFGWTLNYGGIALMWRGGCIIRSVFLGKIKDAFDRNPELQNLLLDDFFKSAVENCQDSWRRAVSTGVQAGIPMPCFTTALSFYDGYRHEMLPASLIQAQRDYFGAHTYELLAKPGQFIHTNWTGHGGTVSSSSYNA

CCCCC1C(=O)N(c2ccccc2)N(c2ccccc2)C1=O
1.19: normalised cell number [9, 11]
inactive: insulin secretion stimulation [1] -1.7% | viability decrease [2] -11.7% | tube area decrease [3] 0.7% | GLP1 secretion stimulation [4] -3.3% | inhibition of viability [5] 9.25% | viability decrease (inhibition) [6] 13.6% | viability decrease (inhibition) [7] -12.9% | inhibition [8] 1.47% | red/green cell ratio (normalised) [9] 0.97
1.22: normalised cell number [9, 10]

NC(=O)c1ccc([N+](=O)[O-])cc1Cl
0.87: normalised cell number [9, 10]
1.19: normalised cell number [9, 11]
inactive: insulin secretion stimulation [1] -2.1% | viability decrease [2] -0.35% | tube area decrease [3] -35.4% | GLP1 secretion stimulation [4] 0% | inhibition of viability [5] 42.7% | viability decrease (inhibition) [6] 32.9% | viability decrease (inhibition) [7] 3.8% | inhibition [8] 10.9% | red/green cell ratio (normalised) [9] 1.37

C[N+](C)(C)CCOC(N)=O
1.03: normalised cell number [9, 11]
0.85: normalised cell number [9, 10]
inactive: insulin secretion stimulation [1] -0.5% | viability decrease [2] 1.3% | tube area decrease [3] -7.7% | GLP1 secretion stimulation [4] 2.2% | inhibition of viability [5] -2.4% | viability decrease (inhibition) [6] -4.8% | viability decrease (inhibition) [7] -12.5% | inhibition [8] -13.5% | red/green cell ratio (normalised) [9] 1.21

C=CCc1ccc(O)c(OC)c1
1.13: normalised cell number [9, 11]
inactive: insulin secretion stimulation [1] 4.7% | viability decrease [2] 22.5% | tube area decrease [3] -3.7% | GLP1 secretion stimulation [4] 2.4% | inhibition of viability [5] 3.77% | viability decrease (inhibition) [6] -11.7% | viability decrease (inhibition) [7] -4.6% | inhibition [8] -3.83% | red/green cell ratio (normalised) [9] 1.2
0.95: normalised cell number [9, 10]

NC(=O)NC(=O)Cc1ccccc1
1.21: normalised cell number [9, 11]
inactive: insulin secretion stimulation [1] 1.3% | viability decrease [2] -10.2% | tube area decrease [3] 2.3% | GLP1 secretion stimulation [4] -2.2% | inhibition of viability [5] -3.67% | viability decrease (inhibition) [6] 38.8% | viability decrease (inhibition) [7] -11.6% | inhibition [8] 7.97% | red/green cell ratio (normalised) [9] 1.02
1.19: normalised cell number [9, 10]

CC(C(=O)O)c1ccc(C(=O)c2cccs2)cc1 (stereo not given)
inactive: insulin secretion stimulation [1] 1.8% | viability decrease [2] -5.4% | tube area decrease [3] -3.5% | GLP1 secretion stimulation [4] -3.9% | inhibition of viability [5] 0.8% | viability decrease (inhibition) [6] -1.2% | viability decrease (inhibition) [7] 0% | inhibition [8] -2.86% | red/green cell ratio (normalised) [9] 1.06
1.02: normalised cell number [9, 11]
0.96: normalised cell number [9, 10]

Oc1ccc(Cl)c2cccnc12
1.45: normalised cell number [9, 11]
1.27: normalised cell number [9, 10]
inactive: insulin secretion stimulation [1] -2.1% | tube area decrease [3] 11.9% | GLP1 secretion stimulation [4] -5.7% | inhibition of viability [5] 32.7% | viability decrease (inhibition) [7] 43.6% | inhibition [8] 10.3% | red/green cell ratio (normalised) [9] 1.13
active: viability decrease [2] 57.1% | viability decrease (inhibition) [6] 84.4%

COc1c2occc2c(OC)c2c(=O)cc(C)oc12
0.95: normalised cell number [9, 11]
inactive: insulin secretion stimulation [1] 0.7% | viability decrease [2] -6.4% | tube area decrease [3] 21.8% | GLP1 secretion stimulation [4] 5.9% | inhibition of viability [5] -7.6% | viability decrease (inhibition) [6] 21.5% | viability decrease (inhibition) [7] -0.4% | inhibition [8] 1.04% | red/green cell ratio (normalised) [9] 0.89
1.07: normalised cell number [9, 10]

CCN(CC)C(C)CN1c2ccccc2Sc2ccccc21 (stereo not given)
active: insulin secretion stimulation [1] 7.3% | inhibition of viability [5] 69.2% | viability decrease (inhibition) [6] 109% | viability decrease (inhibition) [7] 76.9%
inactive: viability decrease [2] -28.5% | tube area decrease [3] 25% | GLP1 secretion stimulation [4] 4.8% | inhibition [8] -5.57% | red/green cell ratio (normalised) [9] 0.85
0.92: normalised cell number [9, 11]
1.09: normalised cell number [9, 10]

Cc1c(N(C)CS(=O)(=O)O)c(=O)n(-c2ccccc2)n1C
1.35: normalised cell number [9, 11]
1.23: normalised cell number [9, 10]
inactive: insulin secretion stimulation [1] -0.6% | viability decrease [2] 1.05% | tube area decrease [3] -53.1% | GLP1 secretion stimulation [4] 2.4% | inhibition of viability [5] 3% | viability decrease (inhibition) [6] 23.9% | viability decrease (inhibition) [7] 3.35% | inhibition [8] 19.3% | red/green cell ratio (normalised) [9] 1.09

CN1C(C)(C)CCCC1(C)C
inactive: insulin secretion stimulation [1] 0.8% | viability decrease [2] 23.2% | tube area decrease [3] 2.5% | GLP1 secretion stimulation [4] -2.3% | inhibition of viability [5] -1.5% | viability decrease (inhibition) [6] -25.5% | viability decrease (inhibition) [7] -10.7% | inhibition [8] 2.01% | red/green cell ratio (normalised) [9] 0.96
1.05: normalised cell number [9, 11]
1.09: normalised cell number [9, 10]

COc1cc(C(=O)NCc2ccc(OCCN(C)C)cc2)cc(OC)c1OC
inactive: insulin secretion stimulation [1] 2.5% | viability decrease [2] 19.5% | tube area decrease [3] 16.6% | GLP1 secretion stimulation [4] -2.4% | inhibition of viability [5] -8.75% | viability decrease (inhibition) [6] -11.4% | viability decrease (inhibition) [7] -8.9% | inhibition [8] 10.5% | red/green cell ratio (normalised) [9] 0.88
1.18: normalised cell number [9, 11]
1.34: normalised cell number [9, 10]

CCN(CC)C(=O)c1cccc(C)c1
1.19: normalised cell number [9, 11]
1: normalised cell number [9, 10]
inactive: insulin secretion stimulation [1] 5% | viability decrease [2] 3.4% | tube area decrease [3] -44.2% | GLP1 secretion stimulation [4] 2.9% | inhibition of viability [5] -3.2% | viability decrease (inhibition) [6] -14.3% | viability decrease (inhibition) [7] 12.4% | inhibition [8] 9.21% | red/green cell ratio (normalised) [9] 1.18

CC(CN(C)C)CN1c2ccccc2CCc2ccccc21 (stereo not given)
active: inhibition of viability [5] 55.4% | viability decrease (inhibition) [6] 136%
inactive: insulin secretion stimulation [1] 2.4% | viability decrease [2] -139% | tube area decrease [3] 13.4% | GLP1 secretion stimulation [4] 4.5% | viability decrease (inhibition) [7] 1.5% | inhibition [8] 13.6% | red/green cell ratio (normalised) [9] 1.03
1.32: normalised cell number [9, 10]
1.36: normalised cell number [9, 11]

CC(C)(Oc1ccc(CCNC(=O)c2ccc(Cl)cc2)cc1)C(=O)O
1.03: normalised cell number [9, 10]
1.25: normalised cell number [9, 11]
inactive: insulin secretion stimulation [1] 0.4% | viability decrease [2] -10.3% | tube area decrease [3] -25.4% | GLP1 secretion stimulation [4] -1.3% | inhibition of viability [5] 4.05% | viability decrease (inhibition) [6] -13.9% | viability decrease (inhibition) [7] -20.8% | inhibition [8] 4.98% | red/green cell ratio (normalised) [9] 1.21
